Screening results from PubChem.
NR1D1 modulator: modulators of human Rev-erb alpha DNA binding | Rev-erbα–FITC-DNA binding, fluorescence polarization, 90 min | 370,000 compounds, 0.79% hits | AID 1259318 | P20393 | activity, % at 10 µM;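 active = activity above about 14%, limit read from the data; passing the limit was not always enough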
PP5 inh: inhibitors of human protein phosphatase 5 (PP5). 320,000 compounds, 0.18% hits. inhibition, % at 6.7 µM. purified PP5c, OMFP substrate fluorescence;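 active = inhibition above the campaign's mean inhibition across all tested compounds plus 3 SD, cut at about 9.5% in these data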
Target sequence (P53041 whole entry, looked up): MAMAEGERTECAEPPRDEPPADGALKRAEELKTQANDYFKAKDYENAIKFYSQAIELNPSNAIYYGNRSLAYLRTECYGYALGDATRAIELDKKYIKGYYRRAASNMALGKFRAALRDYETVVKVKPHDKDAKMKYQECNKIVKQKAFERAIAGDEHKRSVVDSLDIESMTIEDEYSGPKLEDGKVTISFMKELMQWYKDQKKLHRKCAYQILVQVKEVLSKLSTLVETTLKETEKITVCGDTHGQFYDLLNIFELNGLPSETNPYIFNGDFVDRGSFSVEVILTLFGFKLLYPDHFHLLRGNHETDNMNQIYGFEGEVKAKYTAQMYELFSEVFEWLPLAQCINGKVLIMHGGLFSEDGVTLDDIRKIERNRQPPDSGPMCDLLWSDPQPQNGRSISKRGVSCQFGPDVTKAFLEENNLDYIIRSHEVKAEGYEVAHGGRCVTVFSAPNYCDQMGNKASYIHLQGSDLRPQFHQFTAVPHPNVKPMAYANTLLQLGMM
GASC-1 inh: inhibitors of human GASC-1 (JMJD2C) demethylase | 330,000 compounds, 0.069% hits | GST-JMJD2C(1-420) H3K9me3 demethylation, DELFIA europium | Q9H3R0 | inhibition, % at 2.35 µM;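 active = more than half of a compound's replicate wells show inhibition beyond 50%, single wells judged on their own value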;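 note: signal counts dimethyl H3K9 product captured on neutravidin plate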
proKLK7 act: proKLK7 (human) activation, primary screen; AID 652039; activation, % at 7 µM; purified proKLK7, EDANS-DABCYL substrate fluorescence; 100% is mature enzyme control, 0% vehicle; 370,000 compounds, 0.9% hits;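 active = activation above the mean of all tested compounds plus 3 SD, computed per campaign excluding outliers beyond control limits, cut at about 13% in these data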
Target sequence (P49862 whole entry, looked up): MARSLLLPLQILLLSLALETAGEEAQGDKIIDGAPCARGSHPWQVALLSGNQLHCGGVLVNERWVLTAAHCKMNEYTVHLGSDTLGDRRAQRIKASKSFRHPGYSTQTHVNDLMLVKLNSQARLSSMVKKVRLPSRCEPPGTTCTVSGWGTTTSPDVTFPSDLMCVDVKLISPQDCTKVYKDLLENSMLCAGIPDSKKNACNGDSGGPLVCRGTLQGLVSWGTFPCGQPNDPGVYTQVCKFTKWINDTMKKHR
PP1 counter: blocks human PP1-alpha phosphatase, a PP5 counter-screen | purified PP1alpha, OMFP fluorescence | inhibition, % at 6.7 µM | 320,000 compounds, 0.9% hits;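 active = inhibition above the mean inhibition of all tested compounds plus 3 SD, computed separately for each screening campaign, cut at about 15% in these data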
PG9 binder: PG9 antibody binding by small molecule. TR-FRET gp120-PG9 antibody binding. inhibition, % at 6.7 µM. 360,000 compounds, 0.43% hits. AID 624416; in the data active = inhibition above about 8.5%
NR1D1 mod conf: Rev-erb alpha (human) modulation, hit confirmation; shares compounds with NR1D1 modulator; Rev-erb alpha FITC-DNA binding, fluorescence polarization, 90 min; activation, % at 25 µM; 3,000 compounds, 61% hits; AID 1259319;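 active = activation at or above a set limit, or at least 3 SD above the negative control mean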
RORg counter: counter-screen for Rev-erb alpha modulators: RORgamma DNA binding; IC50, µM; 910 compounds, 8% hits; purified RORgamma protein-FITC-DNA binding, fluorescence polarization; AID 1259320; shares compounds with NR1D1 modulator;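 active = Compounds whose fitted half-maximal concentration for disrupting protein-DNA binding is below 10 micromolar; the record names Rev-erb in its text, so the target is in doubt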
Of the large screens only hits and unclear results are named; the others gave an inactive call (follow-up assays come after a bar, where shown). This is a sample that favours compounds with a hit; in the whole collection about 2.8% have one here.

C=CCNc1cccc2c1S(=O)(=O)N[C@@H](Cc1ccccc1)CO2	none (no result: PP5 inh, GASC-1 inh, PP1 counter)
COc1cc2c(cc1OC)CN(C(=O)CSc1nc(N)c(C#N)cc1C#N)CC2	NR1D1 modulator 37 (no result: proKLK7 act, PG9 binder) | NR1D1 mod conf 47 | RORg counter inactive
C=CCNc1cccc2c1S(=O)(=O)N[C@@H](CC(C)C)CO2	none (no result: PP5 inh, GASC-1 inh, PP1 counter)
NS(=O)(=O)c1ccc(CCNC(=O)C2CCC(Cn3c(=S)[nH]c4ccccc4c3=O)CC2)cc1 (centres undefined)	none
Cc1sc(NC(=O)c2ccccc2)c(C(=O)NC(C)C)c1C	NR1D1 modulator 23.8 | NR1D1 mod conf inactive
Cc1c(/C(O)=C2\C(=O)C(=O)N(CCN(C)C)C2c2cccs2)cnn1-c1ccccc1 (centres undefined)	NR1D1 modulator 19 | NR1D1 mod conf 27
Cc1ccccc1NC(=O)CSc1nc2c(c(-c3ccco3)c1C#N)CCCC2	none (no result: proKLK7 act, PG9 binder)
COC(=O)[C@]12C[C@H](CC(=O)NCC3CCCCC3)C(=O)N(Cc3ccc(Cl)cc3Cl)C1=C[C@H](COCc1ccccc1)O[C@@H]2C	none (no result: PP5 inh, GASC-1 inh, PP1 counter, PG9 binder)
CC(=O)c1sc(NC(=O)CCCOc2ccc(Cl)cc2)nc1C	NR1D1 modulator 15.4 | NR1D1 mod conf inactive
Cn1nc2c3ccccc3n(Cc3ccccc3)c2nc1=S	NR1D1 modulator 30 | NR1D1 mod conf 23
CCS(=O)(=O)n1nc(-c2ccc(Cl)cc2)nc1SCc1ccccc1	none (no result: NR1D1 modulator, proKLK7 act, PG9 binder)
O=C(C(=O)N1CCC(CNS(=O)(=O)c2cccc(C(F)(F)F)c2)CC1)c1cc2ccccc2o1	none (no result: PP5 inh, GASC-1 inh, PP1 counter)
Nc1nc2c(c(=O)[nH]1)N(C=O)C(CNc1ccc(C(=O)N[C@@H](CCC(=O)O)C(=O)O)cc1)CN2 (some centres undefined)	none (no result: PP5 inh, GASC-1 inh, proKLK7 act, PP1 counter, PG9 binder)
O=c1c2cc(F)ccc2[nH]c(=S)n1Cc1ccc(F)cc1	NR1D1 modulator 57.0 | NR1D1 mod conf 17.3
C[C@H](CO)N1C[C@H](C)[C@@H](CN(C)Cc2ccc(Cl)c(Cl)c2)Oc2ccc(NC(=O)Cn3cnnn3)cc2C1=O	none (no result: PP5 inh, PP1 counter)
Nc1ccn([C@@H]2O[C@H](C(=O)N[C@H](Cc3ccccc3)C(=O)N[C@H]3CCCCNC3=O)[C@@H](O)[C@H]2O)c(=O)n1	none (no result: PP5 inh, GASC-1 inh, PP1 counter)
COc1ccccc1-c1ccc2c(c1)C(C)(Cc1cc(Cl)ccc1C(F)(F)F)C(=O)N2 (centres undefined)	NR1D1 modulator 43.0 (no result: PP5 inh, GASC-1 inh, PP1 counter) | NR1D1 mod conf 62.0 | RORg counter inactive
O=C(Nc1nc2ccsc2c(=O)s1)c1ccc(Cl)cc1	NR1D1 modulator 109.7, GASC-1 inh inconclusive | NR1D1 mod conf 44.0 | RORg counter inactive
O=C1N2CCc3ccccc3C2CS(=O)(=O)N1CCc1ccccc1 (centres undefined)	none (no result: PP5 inh, GASC-1 inh, PP1 counter, PG9 binder)
COc1ccc(-c2cc(C(=O)NN=C/C(C)=C/c3ccccc3)[nH]n2)cc1	none (no result: PP5 inh, GASC-1 inh, PP1 counter, PG9 binder)
CCOC(=O)CC(=O)CSc1nc(-c2ccc3c(c2)OCO3)cc(C(F)(F)F)c1C#N	NR1D1 modulator 110 (no result: proKLK7 act, PG9 binder) | NR1D1 mod conf 84 | RORg counter inactive
COc1ccc(-c2cc(C(=O)NN=Cc3ccccc3F)[nH]n2)cc1	none (no result: PP5 inh, GASC-1 inh, PP1 counter, PG9 binder)
O=C(Nc1ccccc1F)c1cccc(C(=O)Nc2ccccc2F)c1	NR1D1 modulator 41 | NR1D1 mod conf inactive
Cc1ccc2nc(N3CCN(c4cccc(C)c4C)CC3)c3nnnn3c2c1	NR1D1 modulator 28 | NR1D1 mod conf 71 | RORg counter inactive
CCOc1ccc(-n2c(SCC(=O)NN=Cc3ccc(C(=O)O)cc3)nnc2-c2cccnc2)cc1	none (no result: PP5 inh, GASC-1 inh, PP1 counter, PG9 binder)
COC(=O)c1ccc(N/C=C\C(=O)c2ccc3c(c2)OCO3)cc1	NR1D1 modulator 118 | NR1D1 mod conf 44 | RORg counter inactive
O=c1[nH]c(CSc2ncnc3sc(-c4ccccc4)cc23)nc2ccccc12	NR1D1 modulator 38.7 | NR1D1 mod conf inactive
CC(=O)c1sc(NC(=O)c2ccc(Cl)cc2)nc1C	NR1D1 modulator 25.8 | NR1D1 mod conf inactive
CCN1CCN(Cc2c(O)ccc3c(=O)c(-c4ccc(OC)c(OC)c4)c(C)oc23)CC1	none
CC(C)OC(=O)CSc1nc2cc3c(cc2cc1C#N)OCO3	NR1D1 modulator 49 | NR1D1 mod conf inactive
CCOc1ccccc1NC(=O)CSc1nc(N)c(C#N)cc1C#N	NR1D1 modulator 84, PG9 binder 66 | NR1D1 mod conf 46 | RORg counter inactive
O=C(NN1C(=O)c2ccccc2NC1c1ccco1)c1ccccc1 (centres undefined)	none
COc1cc2c(cc1OC)C1(Nc3c-2c(C)nn3-c2ccccc2)C(=O)Nc2ccccc21 (centres undefined)	NR1D1 modulator 18.3 (no result: GASC-1 inh) | NR1D1 mod conf inactive
CCCCCCC[C@H](N)[C@H](O)C(=O)N(C)[C@@H](CCS(C)=O)C(=O)N[C@@H](Cc1ccc(O)cc1)C(=O)O (some centres undefined)	none (no result: PP5 inh, GASC-1 inh, proKLK7 act, PP1 counter, PG9 binder)
CCCCCCCC(=O)N[C@H]1CC[C@@]23CCCN2C(=O)CCC[C@H]3[C@H]1C	none (no result: PP5 inh, GASC-1 inh, proKLK7 act, PP1 counter, PG9 binder)
Cc1cc(C)c2c(N)c(C(=O)Nc3c(C)n(C)n(-c4ccccc4)c3=O)sc2n1	none
Cc1cc(C)c(Cn2c3ccccc3c3cnn(CC(=O)NCc4ccccn4)c(=O)c32)c(C)c1	NR1D1 modulator 38.5 | NR1D1 mod conf 18.2
CCc1nn(CC(=O)NCCCc2ccccc2)c(=O)c2cc3c(OC)cccc3n12	NR1D1 modulator 31 | NR1D1 mod conf inactive
C[C@H]1CN(C(=O)OC(C)(C)C)CCN1c1ccc(Br)c(C#N)c1	none (no result: PP5 inh, GASC-1 inh, PP1 counter)
OC[C@@H]1CC[C@@H]2O[C@H](CCc3ccc(-c4ccc(F)cc4)cc3)[C@@H](n3cc(C4CC4)nn3)C[C@@H]2O1	none (no result: PP5 inh, GASC-1 inh, PP1 counter, PG9 binder)
CCOc1ccc(C(=O)Nc2ccc(C(F)(F)F)n(C)c2=O)cc1	NR1D1 modulator 35 | NR1D1 mod conf inactive
O=C(Nc1nc2ccccc2n1Cc1ccc(Cl)cc1)c1ccco1	NR1D1 modulator 27.7 | NR1D1 mod conf inactive
Cc1cccc(Nc2nc3c(S(=O)(=O)c4ccccc4)nnn3c3ccccc23)c1	NR1D1 modulator 39.4 | NR1D1 mod conf inactive
CCCC1CCC2(CC1)CCC2OC(=S)NCc1cccc(F)c1 (centres undefined)	none (no result: PP5 inh, GASC-1 inh, proKLK7 act, PP1 counter, PG9 binder)
Cc1ccc2[nH]c(O)c(N=NC(=O)c3ccc(NS(=O)(=O)c4cccs4)cc3)c2c1	none
COC(=O)C[C@H]1CC[C@@H]2[C@@H](COc3ccc(NC(=O)Nc4cccc(C)c4)cc3C(=O)N2C)O1	none (no result: PP5 inh, GASC-1 inh, PP1 counter, PG9 binder)
CC(C)(C)C(=O)Nc1cc(S(=O)(=O)N2CCCCC2)ccc1N1CCCCC1	NR1D1 modulator 39.0 | NR1D1 mod conf 38.2 | RORg counter inactive
Cc1cc(-n2c(=O)[nH]c(=O)n(C)c2=O)ccc1Oc1ccc(S(=O)(=O)C(F)(F)F)cc1	none (no result: PP5 inh, GASC-1 inh, proKLK7 act, PP1 counter, PG9 binder)
C[C@]12c3[nH]c4cc(-c5ccco5)ccc4c3CCN1C(=O)[C@@H](CC(=O)NCCC1=CCCCC1)C[C@@H]2C(=O)N1CCCCC1	none (no result: PP5 inh, GASC-1 inh, PP1 counter)
COc1ccc(OC)c(Nc2ncnc3ccc(Br)cc23)c1	NR1D1 modulator 59.1 | NR1D1 mod conf 29.0
COc1cc(C(=O)NCc2ccc(-c3nc4ccccc4o3)cc2)cc(OC)c1OC	NR1D1 modulator 26, PG9 binder 11 | NR1D1 mod conf inactive
COc1ccc(OCCCC(=O)Nc2nc(C)c(C(C)=O)s2)cc1	none
